# Source: PubChem (National Center for Advancing Translational Sciences (NCATS))
# TRHR PAM: allosteric enhancers of human TRH receptor. enhancement, % at 2 µM. P34981. 360,000 tested, 0.66% active. AID 493056. TRHR cells, fluo-8 calcium fluorescence, EC20 TRH enhancement; in the data active = enhancement above about 30%; also: 0% is about no effect
#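 Enhancer read-out: after compound pinning and an initial kinetic agonist-mode read, an EC20 of TRH (10 nM final) was injected and fluo-8 calcium signal (Ex 480/Em 530) followed at 1 s/cycle for 100 cycles in TRHR-expressing cells.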
# D1 agonist: human D1 receptor agonism; P21728; HEK293 T-REx D1 cells, calcium flux, agonist mode; activation, % at 2 µM; 360,000 tested, 1% active; also: 0% is about no effect
# Target sequence (P21728 whole entry, looked up): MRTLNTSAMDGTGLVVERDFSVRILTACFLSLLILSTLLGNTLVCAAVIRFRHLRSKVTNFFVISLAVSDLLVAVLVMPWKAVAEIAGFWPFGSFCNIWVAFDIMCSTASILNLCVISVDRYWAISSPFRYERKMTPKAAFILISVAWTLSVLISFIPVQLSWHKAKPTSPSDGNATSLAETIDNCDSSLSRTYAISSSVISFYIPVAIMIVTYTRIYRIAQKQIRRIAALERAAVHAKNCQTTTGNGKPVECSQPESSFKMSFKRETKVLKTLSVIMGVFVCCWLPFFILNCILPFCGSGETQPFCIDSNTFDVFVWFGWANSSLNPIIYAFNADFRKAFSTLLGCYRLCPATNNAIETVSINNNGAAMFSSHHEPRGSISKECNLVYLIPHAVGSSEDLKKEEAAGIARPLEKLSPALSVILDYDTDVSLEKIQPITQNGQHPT
#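 Tetracycline-induced HEK293 TREx D1 cells, force-coupled to calcium signalling, were dye-loaded with a no-wash calcium kit. Compound was pin-added after a 10 s baseline. Fluorescence was read kinetically at 1 cycle/s for 180 s, with calcium rises flagged as agonism.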
# D1 potentiator: potentiators of human D1 dopamine receptor. P21728. HEK293 TREx D1 cells, calcium flux, dopamine EC20 potentiation. potentiation, % at 10 µM. 360,000 tested, 0.036% active; in the data active = potentiation above about 30%; also: 0% is about no effect
# TRHR agonist: activates the human TRH receptor; P34981; TRHR cells, calcium flux fluo-8, FDSS agonist mode; activation, % at 2 µM; 360,000 tested, 0.18% active; also: 0% is about no effect
#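 In this calcium-flux screen, cells bearing human TRHR are dye-loaded with fluo-8, baselined for 10 cycles, then exposed to library compounds; positive kinetic calcium responses during the agonist phase mark hits, with TRH as control.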
# Glioma ERSR ind: ER stress response induction in glioma; AID 602332; 420,000 tested, 0.02% active; Potency, µM, without a hit: at the top dose activation, hits mostly activators; U87-MG GRP78 promoter luciferase reporter, 16 h; active = well fitted activation curve with a large enough effect; also: potency is read from the fitted curve at half-maximal effect; series mostly up to about 76 µM; % of control where 0% means no effect; nearly all actives have a fitted effect of over 35% in size
#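 ERSR induction read as luciferase luminescence (Bright-Glo, 10 min at room temperature) in stably transfected human U87-MG glioma cells exposed to compounds for 16 h, using GRP78 as sensor.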
# D1 antag: human D1 dopamine receptor antagonism; P21728; HEK293 TREx D1 cells, calcium flux, dopamine EC80; hits give low values; activity change, negative = inhibition, % at 10 µM; 360,000 tested, 3.2% active; AID 504652; in the data active = activity change below about -30%; also: % is scaled to controls: 0 for no effect and ±100 for the full control effect
#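 Calcium flux readout: force-coupled, inducible Hek293 Trex D1 line, cells induced overnight at 30 C with tetracycline, dye-loaded 30–90 min at RT. Antagonism scored against EC80 dopamine challenge given 180 s after compound.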
# The depositor's hits bear a star; / = not tested or not shown; ! = not active in a repeat. A selection: hits, their analogues and other compounds. The true share with any hit is near 4%. Rule as the data show it, unless noted: active = activation above about 30%; inactive = the rest.
SMILES,TRHR PAM,D1 agonist,D1 potentiator,TRHR agonist,Glioma ERSR ind,D1 antag
Cn1nnnc1Sc1ncnc2scc(-c3cccc(C#N)c3)c12,-4.5,0.9,-3.3,-0.9,/,-1.0
COC(=O)c1sccc1S(=O)(=O)N1CCCC(N(C)CCc2ccccn2)C1 (stereo not given),6.6,3.8,-4.5,0.2,-2.9%,-34.7*
C[C@H](O)C(N)C(=O)O (stereo not given in full),/,/,/,/,4.7%,/
Fc1ccccc1N1CCN(c2ncnc3[nH]ncc23)CC1,-4.1,1.5,-1.7,-0.2,-8.2%,-12.0
CCCN1C2CCCC1CC(NC(=O)c1cc(OC)cc(OC)c1)C2 (stereo not given),0.3,-3.4,-8.8,0.6,-3.1%,-34.2*
COC(=O)c1ccc(Oc2coc3cc(OCc4cnn(-c5ccccc5)c4)ccc3c2=O)cc1,0.0,3.6,-3.5,0.4,-2.9%,-38.2*
Cc1cccc(C)c1NC(=O)CN1CCN(CCCC(c2ccc(F)cc2)c2ccc(F)cc2)CC1,0.3,8.2,-5.9,0.8,-3.2%,-53.1*
O=C(NCc1ccccc1)N1CCN(c2ccccc2)CC1,2.3,13.7,-8.2,0.4,2.7%,-15.3
CCOC(=O)c1ccc(NC(=O)Cn2nc(C)c3nn(-c4ccc(Cl)cc4)c(C)c3c2=O)cc1,34.2*,6.7,-1.6,0.2,-3.8%,8.9
CC(O)(COc1ccccc1)c1ccc2c(c1)CN(Cc1cccc3cccnc13)CCO2 (stereo not given),/,/,/,/,-2.1%,/
COc1ccc(N(CC(=O)N2CCN(c3cccc(C)c3C)CC2)S(=O)(=O)c2c(C)noc2C)cc1,3.6,4.6,-3.1,0.1,-1.3%,-20.6
COc1ccc(-n2c(/C=C/c3c(C)[nH]c4ccccc34)nc3ccccc3c2=O)cc1,-1.3,0.5,-2.4,-1.8,-2.9%,-57.4*
CCOC(=O)Nc1ccc2c(c1)N(C(=O)N1CCN(C)CC1)c1ccccc1S2,-6.4,9.8,-11.3,1.3,-1.8%,-64.1*
CN(C)CCOC1=Cc2ccccc2Sc2ccc(Cl)cc21,/,/,/,/,-3.7%,/
COC(=O)C1(C)CCc2cc(OC)ccc2C1=O (stereo not given),1.8,0.1,5.3,-0.2,-0.3%,-46.0*
CN(C(=O)COC(=O)C1CCN(S(=O)(=O)c2c(Cl)cccc2Cl)CC1)C1CCCCC1,-9.1,27.4,-4.8,-0.1,-0.8%,-0.1
C=CCN(CC=C)C(=S)NC(=O)Cc1cccc2ccccc12,-0.9,1.8,-7.7,-1.5,1.0%,-14.5
Cc1cccc(Nc2ncnc3onc(-c4ccc(F)cc4)c23)c1C,-7.1,2.3,-2.0,-1.6,-4.0%,4.3
COc1ccccc1N1CCN(c2nc(CNC(=O)c3ccc4c(c3)OCO4)nc3ccccc23)CC1,/,/,/,/,-3.9%,/
O=Cc1c(NCc2cccc(F)c2)c2ccccc2[nH]c1=O,-2.0,4.0,-0.7,-0.3,-1.2%,-24.0
CN(C)CCNC(=O)c1ccc(COc2ccc(Cl)cc2Cl)cc1,-6.0,94.6*,-18.4,15.0,-1.1%,-64.4*
O=C(Cc1cccs1)N1CCN=C1SCc1ccccc1F,2.5,0.3,-5.2,-0.1,-1.7%,-36.3*
CC(C)N1CCN(c2ccc(OC[C@H]3CO[C@](Cn4cncn4)(c4ccc(Cl)cc4Cl)O3)cc2)CC1,0.5,61.5*,1.6,-1.0,-1.8%,-43.8*
CSc1ncc(C(=O)Nc2cccc(C)c2C)c(C)n1,3.2,-0.4,-2.9,-0.2,-4.1%,-46.6*
O=C(NCCc1ccccc1)c1ccc2c(c1)S(=O)(=O)N=C1CCCCCN12,2.1,3.0,-14.4,0.8,-1.0%,-5.2
SMILES,TRHR PAM,D1 agonist,D1 potentiator,TRHR agonist,Glioma ERSR ind,D1 antag
Cc1cc2nc(-c3ccc[nH]c3=O)[nH]c2cc1C,-0.5,1.4,-8.6,-0.1,-1.8%,-64.7*
COc1ccccc1NC(=S)NC(=O)C1CC1,-4.7,1.8,-6.9,-0.9,0.1%,-42.3*
OCC1(CCOc2ccccc2)CCN(Cc2ccncc2)CC1,-3.5,-0.1,-5.2,0.0,-3.2%,32.3
COc1ccc(NC(=O)C2CCCN(S(=O)(=O)c3ccccc3)C2)c(OC)c1 (stereo not given),32.7*,1.9,-8.0,-1.1,-7.8%,9.4
Cc1ccc(NC(=O)COC(=O)Cc2ccsc2)c(C)c1,16.9,0.0,-2.5,-1.5,-6.8%,-33.9*
O=C(NCc1cccnc1)Nc1ccc(Cl)c(Cl)c1,-6.7,12.9,-6.3,0.6,3.1%,-45.6*
OCC1(O)OC[C@@H](O)[C@H](O)[C@@H]1O (stereo not given in full),/,/,/,/,-4.3%,/
CN(C)CCCn1c(SCC(=O)N2c3ccccc3Sc3ccccc32)nc2ccccc2c1=O,3.5,37.8*,-2.6,0.9,-12.4%,-14.8
COc1ccc(OC(C)C(=O)Nc2ccc([N+](=O)[O-])cc2)cc1 (stereo not given),19.8,22.6,-1.5,0.9,-3.0%,-44.4*
O=C(Cc1cccs1)N1CCN=C1SCc1ccccc1Cl,-3.0,8.1,-2.6,0.9,-3.1%,-23.8
Cc1ccc2c(c1)c1c3n2CCN(C(=O)CN2CCN(C)CC2)C3CCC1 (stereo not given),-0.7,6.3,-4.8,1.7,-5.8%,-5.9
Cc1c(-n2c(SC(C)C(=O)NC(N)=O)nc3ccccc3c2=O)c(=O)n(-c2ccccc2)n1C (stereo not given),5.1,-1.5,-3.4,-0.3,-1.0%,-2.4
Nc1cc(=O)[nH]c(SCC(=O)Nc2cc(S(=O)(=O)N3CCCCCC3)ccc2Cl)n1,/,/,/,/,-3.5%,/
Cc1cc(C)c2sc(N(CCCN(C)C)C(=O)c3ccc(Br)s3)nc2c1,0.1,5.9,-6.2,0.4,-13.2%,-2.9
CCC(C)[C@@H](C(=O)N1CCNCC1)n1cc(CCCN=C(N)N)nn1 (stereo not given in full),-6.8,0.9,8.8,0.3,-2.0%,-9.0
COc1cc(CNn2cnnc2)ccc1OCC(=O)NC(C)(C)C,5.1,1.6,-3.5,0.4,-1.1%,-79.1*
NS(=O)(=O)c1cc2c(cc1Cl)NC(C1C[C@H]3C=C[C@@H]1C3)NS2(=O)=O (stereo not given in full),-5.8,0.9,4.3,0.5,-2.9%,6.3
CCCC(CCC)C(=O)Nc1cccc(C(=O)O)c1,-9.0,-1.4,1.9,-0.2,-5.1%,/
CN(C)C(=S)Nc1nc2ccccc2s1,0.4,1.9,-4.0,0.4,2.1%,-30.4*
COc1ccc2cc1Oc1ccc(cc1)C[C@H]1c3c(cc(OC)c4c3Oc3c(ccc5c3[C@H](C2)N(C)CC5)O4)CCN1C,/,/,/,/,-4.3%,/
COc1cc(CNC(C)(C)CO)cc(Br)c1OCc1ccc(Cl)cc1,-6.7,33.8*,-6.5,1.2,-1.5%,-6.4
Cc1ccc(-c2nc(SCC(=O)Nc3cc(S(=O)(=O)N4CCCCC4)ccc3Cl)n[nH]2)cc1,-12.1,4.1,-4.2,0.4,0.0%,-35.1*
O=C(COc1ccc(F)cc1Cl)N(Cc1nnc(-c2ccccc2Cl)o1)C1CC1,/,/,/,/,-0.6%,/
CCN(C(=O)COc1ccc(F)cc1Br)c1c(N)n(Cc2ccccc2)c(=O)[nH]c1=O,-4.5,1.9,-4.3,0.0,-7.3%,-40.5*
